Targets with a hit are over-represented here; the source holds about 7,900 in all. About 0.6% of all pairs of compound and target were hits.
What follows are targets tested with COc1cccc2cc(-c3nc([C@H]4CC[C@H](C(=O)O)CC4)n4ncnc(N)c34)[nH]c12 (assay: log2 fold change, soluble protein after heating vs DMSO (PISA); higher = thermal stabilisation; K562 cells, 10 uM, 30 min; active = over 0.2 and 3.5 SD of the protein, either way, in both replicates (recomputed)).
In short: (§1)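 Soluble protein was quantified by TMTpro 16plex LC-MS/MS after channel sums were equalised. It was obtained as the supernatant after 21,000xg for 90 min from pooled aliquots of K562 cells (2×10^6 cells/mL, 10 μM compound, 30 min) heated for 3 min across 48°C-58°C and extracted in PBS with 0.5% NP-40 at 4°C. Thermal stability values are relative to control samples and come from duplicates. They are given as log2 fold changes.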

Sequence of UniProt Q99805 (Q99805 whole entry, looked up): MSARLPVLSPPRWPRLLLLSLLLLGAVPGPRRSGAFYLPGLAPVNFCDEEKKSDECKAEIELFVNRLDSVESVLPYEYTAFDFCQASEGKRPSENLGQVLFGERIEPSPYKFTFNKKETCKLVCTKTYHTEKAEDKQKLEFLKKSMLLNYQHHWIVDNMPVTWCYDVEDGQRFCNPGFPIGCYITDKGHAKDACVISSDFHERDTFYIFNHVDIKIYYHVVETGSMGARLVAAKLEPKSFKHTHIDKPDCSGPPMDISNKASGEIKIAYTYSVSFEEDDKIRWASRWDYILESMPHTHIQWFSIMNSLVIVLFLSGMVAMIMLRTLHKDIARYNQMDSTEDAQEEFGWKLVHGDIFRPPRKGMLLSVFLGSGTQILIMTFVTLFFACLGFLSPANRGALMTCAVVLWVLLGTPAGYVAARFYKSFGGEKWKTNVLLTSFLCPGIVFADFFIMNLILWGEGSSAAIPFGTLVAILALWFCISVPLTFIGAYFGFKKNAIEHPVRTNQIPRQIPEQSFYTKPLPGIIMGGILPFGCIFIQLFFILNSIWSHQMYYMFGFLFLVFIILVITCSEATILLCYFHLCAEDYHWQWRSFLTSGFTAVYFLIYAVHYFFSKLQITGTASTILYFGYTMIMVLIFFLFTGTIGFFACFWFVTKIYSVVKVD
Sequence of UniProt Q9UDY2 (Q9UDY2 whole entry, looked up): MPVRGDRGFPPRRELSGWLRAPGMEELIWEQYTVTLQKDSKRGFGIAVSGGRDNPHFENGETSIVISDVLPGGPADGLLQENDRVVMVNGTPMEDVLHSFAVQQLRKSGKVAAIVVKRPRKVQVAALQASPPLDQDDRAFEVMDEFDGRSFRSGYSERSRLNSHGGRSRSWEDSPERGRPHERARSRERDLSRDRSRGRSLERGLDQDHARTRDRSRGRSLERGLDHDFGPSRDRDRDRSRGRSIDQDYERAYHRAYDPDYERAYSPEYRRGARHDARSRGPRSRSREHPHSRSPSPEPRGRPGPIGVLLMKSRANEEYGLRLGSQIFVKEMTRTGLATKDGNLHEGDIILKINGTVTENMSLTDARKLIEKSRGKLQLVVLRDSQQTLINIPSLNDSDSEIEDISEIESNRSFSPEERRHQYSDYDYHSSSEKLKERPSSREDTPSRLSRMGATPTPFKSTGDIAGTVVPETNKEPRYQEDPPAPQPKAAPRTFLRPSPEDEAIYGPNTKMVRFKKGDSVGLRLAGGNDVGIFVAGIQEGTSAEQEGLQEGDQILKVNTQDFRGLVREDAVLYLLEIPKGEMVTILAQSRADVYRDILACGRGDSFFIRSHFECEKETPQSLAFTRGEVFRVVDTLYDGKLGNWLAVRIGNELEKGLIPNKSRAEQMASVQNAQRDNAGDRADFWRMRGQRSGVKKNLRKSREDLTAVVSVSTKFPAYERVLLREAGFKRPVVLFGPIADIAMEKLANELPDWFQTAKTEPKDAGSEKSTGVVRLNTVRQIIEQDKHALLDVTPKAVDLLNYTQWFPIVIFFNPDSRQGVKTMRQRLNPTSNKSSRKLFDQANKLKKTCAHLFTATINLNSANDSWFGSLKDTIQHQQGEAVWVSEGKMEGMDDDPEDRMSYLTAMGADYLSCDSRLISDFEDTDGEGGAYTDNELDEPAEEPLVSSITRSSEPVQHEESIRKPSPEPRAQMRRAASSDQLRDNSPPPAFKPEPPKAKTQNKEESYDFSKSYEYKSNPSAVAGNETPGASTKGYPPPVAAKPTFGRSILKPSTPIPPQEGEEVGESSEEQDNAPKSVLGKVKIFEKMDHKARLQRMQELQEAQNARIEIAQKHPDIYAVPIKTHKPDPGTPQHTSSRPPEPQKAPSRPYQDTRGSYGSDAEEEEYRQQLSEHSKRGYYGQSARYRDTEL
Sequence of UniProt Q8WVK2 (Q8WVK2 whole entry, looked up): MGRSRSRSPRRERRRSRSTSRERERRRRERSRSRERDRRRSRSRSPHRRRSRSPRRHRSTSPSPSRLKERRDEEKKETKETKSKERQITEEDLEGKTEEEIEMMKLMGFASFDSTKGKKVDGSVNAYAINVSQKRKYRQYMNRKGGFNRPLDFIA
Sequence of UniProt P23497 (P23497 whole entry, looked up): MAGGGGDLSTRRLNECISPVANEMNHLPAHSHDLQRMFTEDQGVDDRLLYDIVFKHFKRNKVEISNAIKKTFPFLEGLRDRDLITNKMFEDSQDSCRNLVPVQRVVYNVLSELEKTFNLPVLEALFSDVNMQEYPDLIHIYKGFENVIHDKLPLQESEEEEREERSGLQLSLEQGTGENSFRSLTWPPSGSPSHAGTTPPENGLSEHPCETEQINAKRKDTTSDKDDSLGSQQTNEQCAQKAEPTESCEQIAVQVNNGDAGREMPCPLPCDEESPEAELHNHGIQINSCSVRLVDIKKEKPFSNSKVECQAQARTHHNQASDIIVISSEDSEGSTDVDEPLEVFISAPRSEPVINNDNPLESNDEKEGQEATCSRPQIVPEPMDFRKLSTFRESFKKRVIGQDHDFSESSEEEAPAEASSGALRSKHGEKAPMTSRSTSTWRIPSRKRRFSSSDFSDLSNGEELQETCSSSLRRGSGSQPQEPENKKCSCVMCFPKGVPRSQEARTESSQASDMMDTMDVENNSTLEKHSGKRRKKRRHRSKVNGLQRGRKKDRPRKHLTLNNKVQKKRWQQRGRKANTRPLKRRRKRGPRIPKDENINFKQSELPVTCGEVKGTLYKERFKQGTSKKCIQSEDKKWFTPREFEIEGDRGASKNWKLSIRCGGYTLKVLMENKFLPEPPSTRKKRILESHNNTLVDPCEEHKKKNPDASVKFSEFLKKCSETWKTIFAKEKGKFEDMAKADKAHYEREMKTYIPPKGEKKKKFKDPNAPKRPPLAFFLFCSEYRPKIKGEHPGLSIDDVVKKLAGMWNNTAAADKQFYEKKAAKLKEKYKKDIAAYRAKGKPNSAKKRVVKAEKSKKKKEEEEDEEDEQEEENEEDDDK
Sequence of UniProt O43615 (O43615 whole entry, looked up): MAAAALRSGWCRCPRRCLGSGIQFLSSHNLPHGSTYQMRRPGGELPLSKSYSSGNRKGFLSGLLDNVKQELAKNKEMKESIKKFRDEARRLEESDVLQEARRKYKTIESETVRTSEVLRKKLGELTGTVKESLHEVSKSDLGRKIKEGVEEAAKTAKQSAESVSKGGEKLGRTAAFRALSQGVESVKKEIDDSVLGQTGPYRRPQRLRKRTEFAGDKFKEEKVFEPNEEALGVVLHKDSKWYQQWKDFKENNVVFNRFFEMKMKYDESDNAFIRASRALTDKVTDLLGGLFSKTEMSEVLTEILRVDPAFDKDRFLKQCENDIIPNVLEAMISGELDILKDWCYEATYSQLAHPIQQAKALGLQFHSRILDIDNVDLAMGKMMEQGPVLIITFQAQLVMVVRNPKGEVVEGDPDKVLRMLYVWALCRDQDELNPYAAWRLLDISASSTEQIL
Sequence of UniProt Q9UNH7 (Q9UNH7 whole entry, looked up): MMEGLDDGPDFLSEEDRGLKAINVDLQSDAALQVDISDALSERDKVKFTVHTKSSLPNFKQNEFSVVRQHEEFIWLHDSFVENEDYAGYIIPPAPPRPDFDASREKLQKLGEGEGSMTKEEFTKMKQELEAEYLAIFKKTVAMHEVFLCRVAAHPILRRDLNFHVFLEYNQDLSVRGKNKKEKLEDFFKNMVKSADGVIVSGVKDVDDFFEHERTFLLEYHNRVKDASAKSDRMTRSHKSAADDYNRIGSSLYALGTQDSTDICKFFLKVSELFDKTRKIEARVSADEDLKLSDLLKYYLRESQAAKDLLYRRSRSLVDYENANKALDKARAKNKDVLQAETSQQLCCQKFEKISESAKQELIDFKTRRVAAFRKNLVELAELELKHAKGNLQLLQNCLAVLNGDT
Sequence of UniProt O00506 (O00506 whole entry, looked up): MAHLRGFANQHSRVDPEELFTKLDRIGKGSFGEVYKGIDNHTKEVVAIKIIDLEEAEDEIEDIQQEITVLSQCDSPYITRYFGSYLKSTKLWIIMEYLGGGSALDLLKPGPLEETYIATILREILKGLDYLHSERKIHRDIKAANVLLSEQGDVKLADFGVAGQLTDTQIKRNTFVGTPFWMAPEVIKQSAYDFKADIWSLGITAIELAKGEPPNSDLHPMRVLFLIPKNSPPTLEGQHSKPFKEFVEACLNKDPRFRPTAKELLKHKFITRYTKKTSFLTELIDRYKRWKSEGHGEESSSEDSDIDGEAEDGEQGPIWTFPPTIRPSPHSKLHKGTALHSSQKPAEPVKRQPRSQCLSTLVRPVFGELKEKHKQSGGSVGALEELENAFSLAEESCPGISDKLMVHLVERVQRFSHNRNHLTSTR
Sequence of UniProt Q9NZD8 (Q9NZD8 whole entry, looked up): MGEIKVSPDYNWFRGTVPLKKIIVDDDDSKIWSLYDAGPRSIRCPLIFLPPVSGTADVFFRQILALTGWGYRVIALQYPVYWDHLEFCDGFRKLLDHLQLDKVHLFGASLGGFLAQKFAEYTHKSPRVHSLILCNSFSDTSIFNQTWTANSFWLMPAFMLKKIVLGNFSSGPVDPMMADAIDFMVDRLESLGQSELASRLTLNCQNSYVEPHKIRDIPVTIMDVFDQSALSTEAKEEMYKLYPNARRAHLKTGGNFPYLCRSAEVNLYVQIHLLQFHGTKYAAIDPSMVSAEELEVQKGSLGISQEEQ
Sequence of UniProt P63165 (P63165 whole entry, looked up): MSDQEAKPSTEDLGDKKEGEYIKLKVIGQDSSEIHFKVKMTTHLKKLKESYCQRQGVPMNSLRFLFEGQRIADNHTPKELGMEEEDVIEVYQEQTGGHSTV
Sequence of UniProt P08579 (P08579 whole entry, looked up): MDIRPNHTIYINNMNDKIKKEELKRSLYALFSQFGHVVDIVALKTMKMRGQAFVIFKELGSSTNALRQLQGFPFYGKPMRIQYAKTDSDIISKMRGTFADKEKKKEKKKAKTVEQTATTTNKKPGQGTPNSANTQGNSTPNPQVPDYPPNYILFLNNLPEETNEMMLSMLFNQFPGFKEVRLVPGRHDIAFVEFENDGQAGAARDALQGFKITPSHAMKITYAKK

Q: With SRSF4 (UniProt Q08170) as the target, how does the log2 fold change read?
A: -0.089 (inactive)

Q: For SNRNP27 (UniProt Q8WVK2), which log2 fold change is on record?
A: 0.135 (inactive)

Q: With TJP2 isoform 7 (UniProt Q9UDY2) as the target, how does the log2 fold change read?
A: 0.012 (inactive)

Q: STEAP3 isoform 2 (UniProt Q658P3) was tested. Which log2 fold change did it give?
A: 0.025 (inactive)

Q: SP100 isoform 4 (UniProt P23497) was tested. Which log2 fold change did it give?
A: 0.036 (inactive)

Q: SPG21 (UniProt Q9NZD8) was tested. Which log2 fold change did it give?
A: 0.011 (inactive)

Q: For TIMM44 (UniProt O43615), which log2 fold change is on record?
A: 0.017 (inactive)

Q: TBC1D23 (UniProt Q9NUY8) was tested. Which log2 fold change did it give?
A: 0.021 (inactive)

Q: For SPAG9 (UniProt O60271), which log2 fold change is on record?
A: -0.031 (inactive)

Q: For SNRPB2 (UniProt P08579), which log2 fold change is on record?
A: -0.006 (inactive)

Q: For SNX6 (UniProt Q9UNH7), which log2 fold change is on record?
A: 0.004 (inactive)

Q: Which log2 fold change does the source give for STK25 (UniProt O00506) here?
A: 0.038 (inactive)

Q: How did the log2 fold change turn out when TJP1 (UniProt Q07157) was run?
A: 0.055 (inactive)

Q: STK11IP (UniProt Q8N1F8) was tested. Which log2 fold change did it give?
A: -0.139 (inactive)

Q: SUMO1 (UniProt P63165) was tested. Which log2 fold change did it give?
A: 0.055 (inactive)

Q: For TM9SF2 (UniProt Q99805), which log2 fold change is on record?
A: 0.007 (inactive)

What follows are targets tested with CS(=O)(=O)CCNCc1ccc(-c2ccc3ncnc(Nc4ccc(OCc5cccc(F)c5)c(Cl)c4)c3c2)o1 [lapatinib] in the same assay as above.
In short: as §1

Q: Which log2 fold change does the source give for TERF2IP (UniProt Q9NYB0) here?
A: -0.008 (inactive)

Q: TGFBR1 isoform 2 (UniProt P36897) was tested. Which log2 fold change did it give?
A: 0.063 (inactive)

Q: For SLC25A39 (UniProt Q9BZJ4), which log2 fold change is on record?
A: -0.044 (inactive)

Q: Which log2 fold change does the source give for SLC27A2 (UniProt O14975) here?
A: 0.112 (inactive)

Q: With STAT5B (UniProt P51692) as the target, how does the log2 fold change read?
A: 0.029 (inactive)

Q: Which log2 fold change does the source give for TBC1D15 isoform 3 (UniProt Q8TC07) here?
A: 0.032 (inactive)

Q: With TELO2 (UniProt Q9Y4R8) as the target, how does the log2 fold change read?
A: 0.007 (inactive)

Q: SQSTM1 (UniProt Q13501) was tested. Which log2 fold change did it give?
A: -0.012 (inactive)

Q: For TBC1D5 isoform 2 (UniProt Q92609), which log2 fold change is on record?
A: -0.062 (inactive)

Q: With SRI (UniProt P30626) as the target, how does the log2 fold change read?
A: 0.008 (inactive)

Q: With STAT3 (UniProt P40763) as the target, how does the log2 fold change read?
A: 0.004 (inactive)

Q: How did the log2 fold change turn out when SRPRA (UniProt P08240) was run?
A: 0.013 (inactive)

Q: With TAOK1 (UniProt Q7L7X3) as the target, how does the log2 fold change read?
A: 0.014 (inactive)

Q: Which log2 fold change does the source give for STK26 (UniProt Q9P289) here?
A: 0.019 (inactive)

Q: With STK4 (UniProt Q13043) as the target, how does the log2 fold change read?
A: -0.036 (inactive)

Q: With STXBP2 isoform 3 (UniProt Q15833) as the target, how does the log2 fold change read?
A: 0.007 (inactive)

Q: How did the log2 fold change turn out when SRPRB (UniProt Q9Y5M8) was run?
A: 0.048 (inactive)

Q: Which log2 fold change does the source give for TIMM29 (UniProt Q9BSF4) here?
A: 0.014 (inactive)

Q: How did the log2 fold change turn out when SPG11 (UniProt Q96JI7) was run?
A: -0.167 (inactive)

Q: How did the log2 fold change turn out when SLC25A36 (UniProt Q96CQ1) was run?
A: 0.107 (inactive)

Q: Which log2 fold change does the source give for SLC25A42 (UniProt Q86VD7) here?
A: 0.084 (inactive)

Q: For TAMM41 isoform 3 (UniProt Q96BW9), which log2 fold change is on record?
A: 0.021 (inactive)

Q: Which log2 fold change does the source give for SRSF4 (UniProt Q08170) here?
A: 0.137 (inactive)

Q: Which log2 fold change does the source give for SNRNP27 (UniProt Q8WVK2) here?
A: 0.005 (inactive)

Q: For TJP2 isoform 7 (UniProt Q9UDY2), which log2 fold change is on record?
A: 0.008 (inactive)

Q: For STEAP3 isoform 2 (UniProt Q658P3), which log2 fold change is on record?
A: 0.013 (inactive)

Q: With SP100 isoform 4 (UniProt P23497) as the target, how does the log2 fold change read?
A: 0.188 (inactive)

Q: For SPG21 (UniProt Q9NZD8), which log2 fold change is on record?
A: 0.072 (inactive)

Q: Which log2 fold change does the source give for TIMM44 (UniProt O43615) here?
A: -0.073 (inactive)

Q: How did the log2 fold change turn out when TBC1D23 (UniProt Q9NUY8) was run?
A: -0.053 (inactive)

Q: Which log2 fold change does the source give for SPAG9 (UniProt O60271) here?
A: -0.026 (inactive)

Q: SNRPB2 (UniProt P08579) was tested. Which log2 fold change did it give?
A: -0.002 (inactive)

Q: For SNX6 (UniProt Q9UNH7), which log2 fold change is on record?
A: -0.055 (inactive)

Q: With STK25 (UniProt O00506) as the target, how does the log2 fold change read?
A: -0.047 (inactive)

Q: Which log2 fold change does the source give for TJP1 (UniProt Q07157) here?
A: -0.006 (inactive)

Q: STK11IP (UniProt Q8N1F8) was tested. Which log2 fold change did it give?
A: -0.088 (inactive)

Q: For SUMO1 (UniProt P63165), which log2 fold change is on record?
A: 0.549 (active)

Q: For TM9SF2 (UniProt Q99805), which log2 fold change is on record?
A: 0.011 (inactive)

Each target was assayed with CS(=O)(=O)N1CCN(Cc2cc3nc(-c4cccc5[nH]ncc45)nc(N4CCOCC4)c3s2)CC1 [pictilisib] in the same assay as above.
In short: as §1

Q: How did the log2 fold change turn out when TERF2IP (UniProt Q9NYB0) was run?
A: -0.036 (inactive)

Q: Which log2 fold change does the source give for TGFBR1 isoform 2 (UniProt P36897) here?
A: -0.073 (inactive)

Q: Which log2 fold change does the source give for SLC25A39 (UniProt Q9BZJ4) here?
A: -0.072 (inactive)

Q: How did the log2 fold change turn out when SLC27A2 (UniProt O14975) was run?
A: 0.034 (inactive)

Q: STAT5B (UniProt P51692) was tested. Which log2 fold change did it give?
A: -0.148 (inactive)

Q: How did the log2 fold change turn out when TBC1D15 isoform 3 (UniProt Q8TC07) was run?
A: -0.009 (inactive)

Q: With TELO2 (UniProt Q9Y4R8) as the target, how does the log2 fold change read?
A: -0.023 (inactive)

Q: Which log2 fold change does the source give for SQSTM1 (UniProt Q13501) here?
A: -0.112 (inactive)

Q: With TBC1D5 isoform 2 (UniProt Q92609) as the target, how does the log2 fold change read?
A: -0.091 (inactive)

Q: With SRI (UniProt P30626) as the target, how does the log2 fold change read?
A: -0.04 (inactive)

Q: STAT3 (UniProt P40763) was tested. Which log2 fold change did it give?
A: 0.051 (inactive)

Q: For SRPRA (UniProt P08240), which log2 fold change is on record?
A: -0.012 (inactive)

Q: For TAOK1 (UniProt Q7L7X3), which log2 fold change is on record?
A: -0.043 (inactive)

Q: For STK26 (UniProt Q9P289), which log2 fold change is on record?
A: -0.105 (inactive)

Q: With STK4 (UniProt Q13043) as the target, how does the log2 fold change read?
A: 0.02 (inactive)

Q: Which log2 fold change does the source give for STXBP2 isoform 3 (UniProt Q15833) here?
A: -0.091 (inactive)

Q: Which log2 fold change does the source give for SRPRB (UniProt Q9Y5M8) here?
A: -0.022 (inactive)

Q: Which log2 fold change does the source give for TIMM29 (UniProt Q9BSF4) here?
A: 0.051 (inactive)

Q: With SPG11 (UniProt Q96JI7) as the target, how does the log2 fold change read?
A: 0.401 (inactive)

Q: Which log2 fold change does the source give for SLC25A36 (UniProt Q96CQ1) here?
A: 0.052 (inactive)

Q: Which log2 fold change does the source give for SLC25A42 (UniProt Q86VD7) here?
A: -0.003 (inactive)

Q: TAMM41 isoform 3 (UniProt Q96BW9) was tested. Which log2 fold change did it give?
A: 0.027 (inactive)

Q: SRSF4 (UniProt Q08170) was tested. Which log2 fold change did it give?
A: -0.007 (inactive)

Q: For SNRNP27 (UniProt Q8WVK2), which log2 fold change is on record?
A: -0.009 (inactive)

Q: Which log2 fold change does the source give for TJP2 isoform 7 (UniProt Q9UDY2) here?
A: 0.067 (inactive)

Q: STEAP3 isoform 2 (UniProt Q658P3) was tested. Which log2 fold change did it give?
A: 0.227 (active)

Q: For SP100 isoform 4 (UniProt P23497), which log2 fold change is on record?
A: 0.013 (inactive)

Q: Which log2 fold change does the source give for SPG21 (UniProt Q9NZD8) here?
A: 0.064 (inactive)

Q: TIMM44 (UniProt O43615) was tested. Which log2 fold change did it give?
A: -0.041 (inactive)

Q: How did the log2 fold change turn out when TBC1D23 (UniProt Q9NUY8) was run?
A: -0.067 (inactive)

Q: SPAG9 (UniProt O60271) was tested. Which log2 fold change did it give?
A: 0.041 (inactive)

Q: For SNRPB2 (UniProt P08579), which log2 fold change is on record?
A: 0.006 (inactive)

Q: For SNX6 (UniProt Q9UNH7), which log2 fold change is on record?
A: -0.252 (inactive)

Q: How did the log2 fold change turn out when STK25 (UniProt O00506) was run?
A: 0.053 (inactive)

Q: TJP1 (UniProt Q07157) was tested. Which log2 fold change did it give?
A: 0.017 (inactive)

Q: Which log2 fold change does the source give for STK11IP (UniProt Q8N1F8) here?
A: 0.117 (inactive)

Q: With SUMO1 (UniProt P63165) as the target, how does the log2 fold change read?
A: 0.006 (inactive)

Q: For TM9SF2 (UniProt Q99805), which log2 fold change is on record?
A: 0.085 (inactive)
